Measured values published in PubChem BioAssay.
Records with an inconclusive call do not appear. Activity calls are given as the source filed them.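 The calls were made as follows, unless noted: active = viability at or under a set limit in both replicates, limit being median viability minus 3 SD (cut at about 48% in these data, passing the limit was not always enough); inconclusive = at or under the limit in just one replicate; inactive = at or above the limit in both replicates.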

How the values were obtained:
[1] = reducers of endogenous Her2 protein level, primary screen, SKBR3 breast tumor cells, AlphaScreen, ATP viability (AID 461;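 active = Her2 level under about 52% in both replicate screens, with viability over 70% of control, limit read from the data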;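 as to Her2 level: lower value means less Her2 protein in the cells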;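 as to viability: percent of carrier control wells set as 100% viability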); settings: 18-24 h, measured here: SKBR3 viability, ATP luminescence, at 10 µM
[2] = target: Receptor tyrosine-protein kinase erbB-2 (Homo sapiens) (UniProt P04626); assay: as above; settings: 18-24 h, at 10 µM, stronger effect = lower value
[3] = SK-BR-3 cell growth inhibitors, pilot screen, 24 h, human (AID 572;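 active = viability at or below 10% of carrier control in both of two separate runs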;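 also: compound exposure lasted between 18 and 24 h rather than exactly 24 h; 100% = carrier-treated control wells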); settings: SK-BR-3 viability, CellTiter-Glo luminescence, at 10 µM, stronger effect = lower value
[4] = HUVEC growth inhibition – cell-based, human, primary screen (AID 575;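 active = viability at or below 30% in both replicate assays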;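 also: 100% = median of untreated cell wells with 0.1% DMSO on each plate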); settings: HUVEC proliferation, CellTiter-Glo luminescence, 72 h; at 10 µM; stronger effect = lower value
[5] = growth inhibitors of H69AR lung tumor, primary screen, human, duplicate replicates (AID 580); settings: H69AR lung tumor cells viability, ATP luminescence, 72 h; at 10 µM; stronger effect = lower value;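 also: 100% = mean luminescence of untreated wells and 0% = no signal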
[6] = reversal of MRP1-mediated doxorubicin resistance, pilot screen, H69AR cells, doxorubicin co-treatment (AID 601;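 active = viability loss from added drug above about 55%, and viability with drug at most 40%, in both replicates, limit read from the data, passing the limit was not always enough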); settings: CellTiter-Glo, 72 h, at 10 µM; for differential viability (reversal): stronger effect = higher value
[7] = 384-well plate pilot, post-Golgi transport modulator project, inhibition of yeast transport mutant growth (AID 636; in the data active = inhibition above about 31%); settings: absorbance 615 nm, about 18 h, stronger effect = higher value
[8] = growth suppression of yeast trafficking mutant, preliminary HTS, modulators of trafficking downstream of Golgi apparatus project, 1536-format plate, OD 615 nm (AID 637; in the data active = inhibition above about 30%); settings: yeast transport mutant growth, absorbance 615 nm, 18 h; stronger effect = higher value
[9] = OD615 S. cerevisiae growth inhibition, permissive medium, pilot counter-assay, permissive growth control for S. cerevisiae lifespan shortening project (AID 705;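 active = growth inhibition above 25% in both replicates, a cutoff set 3 SD above the mean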); settings: OD615, 24 h, at 10 µM, stronger effect = higher value
[10] = Restrictive medium S. cerevisiae growth inhibition, OD615, pilot screen of yeast lifespan reduction project, restrictive growth control (AID 706;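 active = growth inhibition above a set limit, 3 SD over mean compound inhibition, in both replicates, cut at about 43% in these data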;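 also: modified DeaD lifespan yeast strain shifted to restrictive glucose medium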); settings: OD615, 48 h, at 10 µM, stronger effect = higher value
[11] = viability gain of MRP-1-high H69AR cells under doxorubicin, pilot screen, MRP-1 activator project, CellTiter-Glo, duplicate (AID 807;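 active = viability increase at or above a cutoff of the median across tested compounds plus 3 SD, cut at about 8.5% in these data, passing the limit was not always enough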;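 also: compound pretreatment 18-22 h then 72 h combined with doxorubicin; 0% = doxorubicin alone and 100% = vehicle without doxorubicin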); settings: H69AR viability with doxorubicin, CellTiter-Glo luminescence; at 10 µM; stronger effect = higher value
[12] = growth suppression of beta-catenin knockout HCT116, pilot screen, human colon tumor cells (AID 823;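 active = cell viability at or below a set limit in both duplicate runs, the limit being the all-compound median minus 4 SD, cut at about 23% in these data, passing the limit was not always enough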;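 also: 0% = wells killed by 20 µM Hyamine and 100% = untreated DMSO cell wells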); settings: CellTiter-Glo, 60 h, at 10 µM, stronger effect = lower value
[13] = growth suppression of PTEN-deleted HCT116, pilot screen, cell-based, HCT116 clonal line, CellTiter-Glo (AID 824;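 active = viability at or below 27.92% in each of two runs, the all-compound median minus 4 SD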;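 also: 0% = 20 µM Hyamine control and 100% = vehicle cell control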); settings: 60 h, at 10 µM, stronger effect = lower value
[14] = inhibitors of the yeast RAM network, pilot screen, dse1pr::URA3 reporter, 5-FOA selection (AID 869;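 active = inhibition over a set limit, the all-compound mean plus 3 SD, in both replicate runs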;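 also: 0% = DMSO wells with no growth and 100% = 10 µM 1-NA-PP1 with full growth; RAM network block rescues cells from 5-FOA so hits raise OD615 growth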); settings: S. cerevisiae dse1pr::URA3 5-FOA growth, OD615, 2 d; at 10 µM; stronger effect = higher value; strain carries analog-sensitive mutant Cbk1 kinase
[15] = RAM signaling pathway blockade in yeast – S. cerevisiae, Pdr1DBD-CYC8 efflux-inhibited sensitized strain, primary screen (AID 1298;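 active = RAM network inhibition above 8.4% in each of two replicates, 3 SD over the compound average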;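 also: 0% = DMSO untreated cells without growth and 100% = 10 µM 1-NA-PP1 full growth; higher means more yeast growth rescued from 5-FOA killing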); settings: S. cerevisiae cbk1-as DSE1-URA3 strain, 5-FOA growth OD615, 2 d; at 50 µM; stronger effect = higher value
[16] = H69AR cells + 2 uM doxorubicin, measured here: viability with 2 uM doxorubicin, stronger effect = lower value
[17] = H69AR cells, compound alone cytotoxicity

Chain of Receptor tyrosine-protein kinase erbB-2 (Homo sapiens) (P04626 whole entry, looked up): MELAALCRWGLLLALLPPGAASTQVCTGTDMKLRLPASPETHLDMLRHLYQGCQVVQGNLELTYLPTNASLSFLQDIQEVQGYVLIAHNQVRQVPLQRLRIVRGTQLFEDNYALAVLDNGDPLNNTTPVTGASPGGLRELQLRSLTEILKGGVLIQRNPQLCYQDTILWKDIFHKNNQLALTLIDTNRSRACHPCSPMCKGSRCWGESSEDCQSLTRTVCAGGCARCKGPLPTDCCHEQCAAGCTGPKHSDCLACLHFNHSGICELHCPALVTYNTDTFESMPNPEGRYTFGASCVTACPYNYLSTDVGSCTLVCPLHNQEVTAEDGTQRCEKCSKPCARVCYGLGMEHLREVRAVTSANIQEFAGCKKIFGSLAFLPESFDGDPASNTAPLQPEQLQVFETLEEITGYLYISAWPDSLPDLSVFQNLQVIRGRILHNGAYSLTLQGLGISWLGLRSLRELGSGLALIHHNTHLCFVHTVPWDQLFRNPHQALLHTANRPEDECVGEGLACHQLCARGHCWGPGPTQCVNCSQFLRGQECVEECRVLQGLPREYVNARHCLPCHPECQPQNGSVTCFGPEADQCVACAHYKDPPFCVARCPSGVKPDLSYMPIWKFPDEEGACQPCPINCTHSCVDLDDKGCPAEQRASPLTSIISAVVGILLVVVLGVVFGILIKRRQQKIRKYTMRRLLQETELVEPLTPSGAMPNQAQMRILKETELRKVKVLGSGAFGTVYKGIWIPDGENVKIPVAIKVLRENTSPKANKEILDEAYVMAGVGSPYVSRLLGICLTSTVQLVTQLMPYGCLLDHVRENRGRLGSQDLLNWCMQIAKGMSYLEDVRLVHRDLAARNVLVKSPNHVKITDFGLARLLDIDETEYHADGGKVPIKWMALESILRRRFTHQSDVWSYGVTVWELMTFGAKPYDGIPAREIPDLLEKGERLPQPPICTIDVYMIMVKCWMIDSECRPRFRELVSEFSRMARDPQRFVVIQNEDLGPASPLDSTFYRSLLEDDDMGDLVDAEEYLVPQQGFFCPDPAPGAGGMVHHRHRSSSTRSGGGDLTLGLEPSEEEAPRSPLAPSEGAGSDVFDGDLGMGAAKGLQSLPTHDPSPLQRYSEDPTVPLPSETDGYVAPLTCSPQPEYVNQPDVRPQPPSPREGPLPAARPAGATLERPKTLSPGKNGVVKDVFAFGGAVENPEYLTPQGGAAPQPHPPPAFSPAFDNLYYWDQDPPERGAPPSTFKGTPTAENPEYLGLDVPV

Structure (SMILES) | viability [1] [%] | Her2 level [2] | viability [3] | viability [4] | viability [5] | differential viability (reversal) ([6]; H69AR cells + 2 uM doxorubicin) | viability [6, 16] [%] | viability [6, 17] [%] | inhibition [7] | inhibition [8] | growth inhibition [9] | growth inhibition [10] | viability increase [11] | viability [12] | viability [13] | inhibition [14] | RAM network inhibition [15]
COc1ccc(C(=O)CN2C3=NCCCN3c3ccccc32)cc1OC | 89 | 109% (inactive) | 89% (inactive) | 81.3% (inactive) | 82.4% (inactive) | 5.29% (inactive) | 77.1 | 82.4 | -0.39% (inactive) | 2.5% (inactive) | -6.53% (inactive) | -6.88% (inactive) | -2.15% (inactive) | 56.2% (inactive) | 64.7% (inactive) | 1% (inactive) | 2.03% (inactive)
COc1ccc(-c2nc3c(n2O)CCC/C3=N\O)cc1 | 89.5 | 88.5% (inactive) | 89.5% (inactive) | 67.4% (inactive) | 86.5% (inactive) | 5% (inactive) | 81.5 | 86.5 | -1.43% (inactive) | 0.33% (inactive) | 1.93% (inactive) | 4.75% (inactive) | -4.71% (inactive) | 94.2% (inactive) | 96% (inactive) | 0.805% (inactive) | 3.84% (inactive)
CC(=O)c1cc2c(cc1NC(=O)CN1CCN(C(=O)c3ccco3)CC1)OCO2 | 90 | 120% (inactive) | 90% (inactive) | 92.5% (inactive) | 86.3% (inactive) | -3.21% (inactive) | 89.5 | 86.3 | -5.47% (inactive) | -3.5% (inactive) | 0.565% (inactive) | -17.1% (inactive) | -3.21% (inactive) | 98.2% (inactive) | 97% (inactive) | 2.79% (inactive) | 0.37% (inactive)
COc1ccc(CCNC(=O)c2cc3sc(Cl)cc3n2C)cc1OC | 89.5 | 94% (inactive) | 89.5% (inactive) | 98.3% (inactive) | 90.7% (inactive) | -3.9% (inactive) | 94.6 | 90.7 | -3.59% (inactive) | -8% (inactive) | -5.07% (inactive) | 12.9% (inactive) | 3.32% (inactive) | 65.2% (inactive) | 77.3% (inactive) | 0.605% (inactive) | 1.25% (inactive)
